High-throughput results from PubChem BioAssay.
HT1080-NT tox – kills 2HG-producing HT-1080-NT fibrosarcoma cells; 360,000 compounds, 1.6% hits; HT-1080-NT fibrosarcoma viability, CellTiter-Glo ATP luminescence, 48 h; Potency, µM (series often up to 46.1 µM), usual class: cytotoxic; AID 686970;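 further: NT is the 2HG producing partner of a matched IDH1 knockdown line; nearly all actives have a fitted effect of over 55% in size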
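Viability of the 2HG-overproducing fibrosarcoma line after 48 hours of compound exposure at 37 degrees C was determined by luminescence with CellTiter-Glo, and concentration-effect curves were then fitted and categorized.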
DT40 TDP1 CPT – DT40-hTDP1 cell growth loss with CPT; chicken DT40 Tdp1-/-;hTDP1 cells + 20 nM CPT, ATP luminescence, 48 h; Potency, µM (titrated, usually from 46.2 µM), usual class: inhibitors; 420,000 compounds, 12% hits; further: nearly all actives have a fitted effect of over 55% in size
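Cell growth measured by CellTiter-Glo luminescence after a minimum 48 h, 37 C compound exposure with 20 nM CPT in Tdp1-knockout DT40 cells stably expressing hTDP1, seeded 400/well; qHTS titration format.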
IL1B secr inh – blocks inflammasome-driven IL-1 beta release. 360,000 compounds, 4.7% hits. THP-1 LPS/ATP IL-1B secretion, AlphaLISA, 16 h; active compounds read low. activity change, % at 57.5 µM; in the data active means activity change below about -50%; inconclusive means mostly about -30% to -49%
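THP-1 cells pretreated 1 hr with compounds (up to 57.5 uM final), then stimulated with LPS (250 ng/mL final) plus ATP (1.25 mM final); secreted IL-1B measured by AlphaLISA after 16 hr, decreased signal indicating inhibition.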
HT1080 IDH1KD tx – HT-1080 IDH1 knockdown cell toxicity (counter line); HT-1080 IDH1 knockdown viability, ATP luminescence, 48 h; Potency, µM (series often up to 46.1 µM), hits mostly cytotoxic; 360,000 compounds, 2% hits; AID 686971
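Assay cells: HT-1080 with IDH1 knockdown, 750 per well, RPMI/5% FBS. Exposure: 48 h at 37 °C following 2 h pre-incubation. Read: CellTiter-Glo luminescence; fitted concentration-response, curve class assigned.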
DT40 TDP1 no CPT – qHTS for Inhibitors of human tyrosyl-DNA phosphodiesterase 1 (TDP1): qHTS in cells in absence of CPT; DT40 Tdp1-/- hTDP1 cells, no CPT, ATP luminescence, 48 h; Potency, µM (titrated, usually from 46.2 µM), hits mostly inhibitors; 420,000 compounds, 15% hits; further: nearly all actives have a fitted effect of over 55% in size
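Chicken DT40 Tdp1-/- cells stably complemented with human TDP1 were seeded at 400 cells/well with DMSO in place of 20 nM camptothecin. After compound pinning, cells grew at least 48 hr at 37 °C; viability read by CellTiter-Glo luminescence.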
Of the large screens only hits and unclear results are named; the others gave an inactive call. Most compounds without a hit are left out; they make up all but 19% or so of the library. Unless noted, the call rests on the fitted dose curve; in most records, active means well fitted curve in the direction sought with a large enough effect; inconclusive means small, poorly fitted or top-dose-only effect, or another doubt; inactive means no such curve, though single readings can be large; an effect the other way counts as inactive or inconclusive.

CCOc1ccc(-c2nc(CSCC(=O)N3CCN(c4cccc(C(F)(F)F)c4)CC3)c(C)o2)cc1	DT40 TDP1 CPT 21µM, DT40 TDP1 no CPT 10µM (no result: HT1080-NT tox, IL1B secr inh, HT1080 IDH1KD tx)
Cc1ccccc1Cn1cc(S(=O)(=O)c2ccc(Cl)cc2)c(=O)c2cc3c(cc21)OCO3	DT40 TDP1 no CPT inconclusive (no result: HT1080-NT tox, IL1B secr inh, HT1080 IDH1KD tx)
CCc1cccc(C)c1NC(=O)C1CCN(S(=O)(=O)Cc2ccccc2)CC1	none (no result: HT1080-NT tox, IL1B secr inh, HT1080 IDH1KD tx)
Cn1cc(-c2nc3cnc(N4CCNCC4)nc3n(Cc3ccc(F)cc3)c2=O)c2ccccc21	DT40 TDP1 CPT 5.17µM, DT40 TDP1 no CPT 7.31µM (no result: HT1080-NT tox, IL1B secr inh, HT1080 IDH1KD tx)
Cc1ccc(NS(=O)(=O)c2ccc3c(c2)NC(=O)CO3)cc1Cl	DT40 TDP1 CPT 18µM, DT40 TDP1 no CPT inconclusive
NC(=S)NN=C1c2ccccc2-c2ccccc21	DT40 TDP1 CPT 5.2µM, DT40 TDP1 no CPT 2.9µM
Cc1ccc(NC(=O)COc2ccc(N(C)C(=O)C(C)(C)C)cc2)cc1S(=O)(=O)N1CCCCC1	DT40 TDP1 CPT 8.2µM, DT40 TDP1 no CPT 2.3µM
COc1c(C)cc(C(O)c2ncc(-c3ccc4ccccc4c3)[nH]2)cc1C (stereo not given)	HT1080-NT tox inconclusive, DT40 TDP1 CPT inconclusive, HT1080 IDH1KD tx inconclusive, DT40 TDP1 no CPT inconclusive
COCCCNC(=O)C(C#N)c1nc2ccccc2nc1N1CCN(Cc2ccccc2)CC1 (stereo not given)	DT40 TDP1 CPT 23µM, IL1B secr inh -58, DT40 TDP1 no CPT inconclusive
O=C1NC(c2ccccc2O)Nc2ccccc21 (stereo not given)	none
Nc1nn(-c2ccccc2Cl)cc1-c1nn[nH]n1	none
CCc1ccc(-c2nc3cc(NC(=O)c4ccc(F)cc4)ccc3o2)cc1	DT40 TDP1 no CPT inconclusive (no result: HT1080-NT tox, IL1B secr inh, HT1080 IDH1KD tx)
CC1(C)CC(=O)C(C=Nc2ccc(NC3=C(C#N)C(=O)CC(C)(C)C3)cc2)=C(O)C1	none
O=C1/C(=C/c2cccs2)SC(=S)N1c1cccc(O)c1	DT40 TDP1 no CPT inconclusive
COc1cc(C(=O)N/N=C/c2sc(N3CCOCC3)nc2-c2ccccc2)cc(OC)c1OC	none
O=C(c1ccco1)N1CCC2(CC1)CCN(c1ccncc1)CC2	DT40 TDP1 CPT inconclusive, DT40 TDP1 no CPT 21µM (no result: HT1080-NT tox, IL1B secr inh, HT1080 IDH1KD tx)
COc1ccc(OCCCC(=O)Nc2nc(C)c(C(C)=O)s2)cc1	none
Cc1cc(C)c2nc(N(CCN(C)C)C(=O)c3ccc(S(=O)(=O)N(C)CC4CCCO4)cc3)sc2c1 (stereo not given)	HT1080-NT tox inconclusive, DT40 TDP1 CPT inconclusive, IL1B secr inh inconclusive
Cc1ccc(NC(=O)CCn2nc(C)c3c(C)n(-c4ccccc4)nc3c2=O)cc1Cl	none (no result: HT1080-NT tox, IL1B secr inh, HT1080 IDH1KD tx)
O=C(Oc1ccccc1)c1cc(O)c(O)c(O)c1	HT1080-NT tox inconclusive, DT40 TDP1 CPT 21µM, HT1080 IDH1KD tx inconclusive, DT40 TDP1 no CPT 23µM
O=C(c1ccccc1)C1CC1c1ccccc1 (stereo not given)	DT40 TDP1 CPT inconclusive, DT40 TDP1 no CPT inconclusive
Cc1ccc(-c2nnc(Nc3ccc(Cl)cc3)c3ccccc23)cc1S(=O)(=O)NCC1CCCO1 (stereo not given)	DT40 TDP1 CPT inconclusive, DT40 TDP1 no CPT 21µM (no result: HT1080-NT tox, IL1B secr inh, HT1080 IDH1KD tx)
Cc1ccc2oc(-c3ccc(C)c(NC(=O)/C=C/c4ccco4)c3)nc2c1	none (no result: HT1080-NT tox, IL1B secr inh, HT1080 IDH1KD tx)
CC(C)(C)C(=O)Nc1cc(S(=O)(=O)Nc2ccc(Cl)cc2)ccc1Cl	DT40 TDP1 CPT 18.4µM, DT40 TDP1 no CPT 23.1µM
CC(=O)C1=C(c2ccc(Cl)c(Cl)c2)N(C(C)=O)n2c(C)nnc2S1	DT40 TDP1 CPT 2.9µM, DT40 TDP1 no CPT 4.1µM (no result: HT1080-NT tox, IL1B secr inh, HT1080 IDH1KD tx)
COc1ccc2cc(/C=N/NC(=O)CN(c3ccccc3C)S(=O)(=O)c3ccccc3)c(Cl)nc2c1	DT40 TDP1 CPT 2.91µM, DT40 TDP1 no CPT 6.51µM
COC1OC2COC(c3ccccc3)OC2C2OC12 (stereo not given)	none
Cc1cc(C)c2c(-n3cccc3)c(C(=O)O)sc2n1	none
CCC1CN(CCNC(=O)C(C)(C)O)Cc2cc(OC)ccc2O1 (stereo not given)	none (no result: HT1080-NT tox, IL1B secr inh, HT1080 IDH1KD tx)
Cc1ccc(CN(C)C(=O)c2cc(COc3cccc(C(F)(F)F)c3)on2)o1	DT40 TDP1 CPT inconclusive, IL1B secr inh inconclusive, DT40 TDP1 no CPT 18µM
COCCN1C(=O)c2[nH]nc(-c3ccccc3O)c2C1c1ccc(Cl)c(Cl)c1 (stereo not given)	DT40 TDP1 CPT 18µM, DT40 TDP1 no CPT 9.2µM (no result: HT1080-NT tox, IL1B secr inh, HT1080 IDH1KD tx)
Cc1ccc(O)c(C(=O)/C=C/c2ccc3c(c2)OCCCO3)c1	HT1080-NT tox inconclusive, DT40 TDP1 CPT inconclusive, IL1B secr inh -105, HT1080 IDH1KD tx inconclusive, DT40 TDP1 no CPT inconclusive
CCCCc1ccc(Nc2ncnc3c2cnn3-c2ccc(C)cc2)cc1	none (no result: HT1080-NT tox, IL1B secr inh, HT1080 IDH1KD tx)
O=C(CCl)Nc1cn(-c2ccccc2)nc1-c1ccc(F)cc1	HT1080-NT tox 8.2µM, DT40 TDP1 CPT 4.6µM, IL1B secr inh -107, HT1080 IDH1KD tx 4.6µM, DT40 TDP1 no CPT 3.7µM
CCn1cc(C(=O)N(C)c2ccc(C(C)C)cc2)c2cc(OC)c(OC)cc2c1=O	DT40 TDP1 CPT inconclusive, DT40 TDP1 no CPT 18µM (no result: HT1080-NT tox, IL1B secr inh, HT1080 IDH1KD tx)
N#CC1=C(N)Oc2n[nH]c(-c3cccs3)c2C1c1ccsc1 (stereo not given)	none
COc1cccc(N2[C@@H](CC(C)=O)c3cc(C(F)(F)F)ccc3S2(=O)=O)c1	DT40 TDP1 CPT inconclusive, DT40 TDP1 no CPT inconclusive
COc1cccc(NC(=O)CN(C)C(=O)Cc2c(C)nc3ccccc3c2C)c1	DT40 TDP1 CPT inconclusive, DT40 TDP1 no CPT inconclusive
CC1(C(=O)NS(=O)(=O)C2CC2)CCN(C(=O)COCc2ccccc2)C1 (stereo not given)	none
Cc1ccc(NC(=O)Cn2nc(C)c3nn(-c4ccc(Cl)cc4)c(C)c3c2=O)cc1F	DT40 TDP1 CPT inconclusive, DT40 TDP1 no CPT 16µM (no result: HT1080-NT tox, IL1B secr inh, HT1080 IDH1KD tx)
O=C(Nc1nc2ccc(C(=O)N3CCCCC3)cc2s1)C1CCCCC1	HT1080-NT tox inconclusive, DT40 TDP1 CPT 2.59µM, HT1080 IDH1KD tx inconclusive, DT40 TDP1 no CPT 4.11µM
